Holding throughout (test): DAPPL (digital affinity profiling via proximity ligation, sequencing); 10 mM Tris-HCl pH 7.5, 50 mM NaCl, 1 mM DTT, 4% glycerol, room temperature, 30 min; GST-TFs on glutathione beads, 16-mer random dsDNA library, 0.1% formaldehyde crosslink after washing; high values mean tight binding
The target in one experiment is T1, FLI1 (Homo sapiens, UniProt Q01543 1-452).
T1 sequence: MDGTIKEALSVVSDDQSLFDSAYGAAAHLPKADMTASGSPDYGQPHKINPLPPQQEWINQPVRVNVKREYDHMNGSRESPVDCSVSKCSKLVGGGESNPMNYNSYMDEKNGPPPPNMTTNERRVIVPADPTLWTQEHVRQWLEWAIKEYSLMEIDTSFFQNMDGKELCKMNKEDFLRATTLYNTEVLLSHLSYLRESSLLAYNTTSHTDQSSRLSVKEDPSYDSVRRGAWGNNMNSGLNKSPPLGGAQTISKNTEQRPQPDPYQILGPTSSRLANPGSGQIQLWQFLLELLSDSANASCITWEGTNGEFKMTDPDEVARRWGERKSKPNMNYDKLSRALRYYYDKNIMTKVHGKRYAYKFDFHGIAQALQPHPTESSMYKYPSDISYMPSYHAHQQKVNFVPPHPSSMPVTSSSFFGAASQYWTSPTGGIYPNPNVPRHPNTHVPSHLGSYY
Particulars: protein: recombinant; tags: N-terminal GST; dsDNA, one strand shown. Put shortly:
(§1)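 Pools of DNA-barcoded human transcription factors, expressed in yeast as GST fusions on glutathione beads and combined with a tag-only sample, were incubated with 200 nmole of a 16-mer random double-stranded DNA library. Incubation took 30 min at room temperature in Tris/NaCl/DTT/glycerol buffer and was followed by washing, 0.1% formaldehyde crosslinking, proximity ligation (BsaI/T4 ligase, 1 h, 37 °C), PCR amplification and sequencing on an Illumina NextSeq500. Binding signal is the ratio of a hexamer's read frequency for a factor to its frequency for the tag-only sample.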

The next experiment addresses T2, ELK1 (Homo sapiens, UniProt P19419 1-428).
T2 sequence: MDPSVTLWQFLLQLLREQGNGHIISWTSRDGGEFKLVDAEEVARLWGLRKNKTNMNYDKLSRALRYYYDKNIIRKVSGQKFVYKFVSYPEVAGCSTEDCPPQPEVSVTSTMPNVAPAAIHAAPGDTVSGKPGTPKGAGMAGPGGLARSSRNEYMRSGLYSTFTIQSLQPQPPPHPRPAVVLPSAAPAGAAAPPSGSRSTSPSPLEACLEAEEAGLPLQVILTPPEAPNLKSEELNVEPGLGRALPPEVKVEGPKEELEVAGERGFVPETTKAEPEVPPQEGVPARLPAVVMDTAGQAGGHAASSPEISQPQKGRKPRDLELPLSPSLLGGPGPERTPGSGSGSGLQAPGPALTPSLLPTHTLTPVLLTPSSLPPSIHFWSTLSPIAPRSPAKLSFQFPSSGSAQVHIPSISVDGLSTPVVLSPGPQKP
Particulars: protein: recombinant; tags: N-terminal GST; dsDNA, one strand shown. In outline: as §1

The target of a further experiment is T3, GABPA (Homo sapiens, UniProt Q06546 1-454).
T3 sequence: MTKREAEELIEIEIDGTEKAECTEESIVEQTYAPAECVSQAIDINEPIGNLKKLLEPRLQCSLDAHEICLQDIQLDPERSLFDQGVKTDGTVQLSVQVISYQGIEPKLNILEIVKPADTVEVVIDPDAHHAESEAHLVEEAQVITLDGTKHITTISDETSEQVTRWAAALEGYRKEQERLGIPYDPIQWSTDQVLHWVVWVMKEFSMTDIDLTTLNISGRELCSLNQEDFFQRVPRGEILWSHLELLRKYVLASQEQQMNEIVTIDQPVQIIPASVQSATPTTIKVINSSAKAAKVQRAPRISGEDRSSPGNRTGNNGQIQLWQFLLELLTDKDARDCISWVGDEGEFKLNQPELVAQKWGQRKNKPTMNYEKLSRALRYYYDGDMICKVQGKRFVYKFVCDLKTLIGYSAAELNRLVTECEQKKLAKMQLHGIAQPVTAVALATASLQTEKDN
Particulars: protein: recombinant; tags: N-terminal GST; dsDNA, one strand shown. Put shortly:
as §1

In a further experiment the target is T4, ERG (Homo sapiens, UniProt P11308 1-479).
T4 sequence: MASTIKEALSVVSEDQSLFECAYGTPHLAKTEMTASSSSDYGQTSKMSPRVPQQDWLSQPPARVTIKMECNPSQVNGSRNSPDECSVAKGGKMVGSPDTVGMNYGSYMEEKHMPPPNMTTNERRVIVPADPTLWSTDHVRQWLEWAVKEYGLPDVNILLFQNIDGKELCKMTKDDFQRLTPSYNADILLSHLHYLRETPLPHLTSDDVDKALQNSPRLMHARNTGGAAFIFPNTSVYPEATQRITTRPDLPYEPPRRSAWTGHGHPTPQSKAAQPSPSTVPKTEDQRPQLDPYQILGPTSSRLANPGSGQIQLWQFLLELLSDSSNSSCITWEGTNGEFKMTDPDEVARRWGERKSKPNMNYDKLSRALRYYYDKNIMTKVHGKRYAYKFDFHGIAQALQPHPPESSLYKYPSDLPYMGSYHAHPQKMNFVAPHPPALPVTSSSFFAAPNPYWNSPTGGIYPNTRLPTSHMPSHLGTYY
The conditions noted are these: protein: recombinant; tags: N-terminal GST; dsDNA, one strand shown. Put shortly:
as §1

A further experiment addresses ELF1 (Homo sapiens, UniProt P32519 1-619). Particulars: protein: recombinant; tags: N-terminal GST; dsDNA, one strand shown. In outline:
as §1

In the next experiment the target is T5, EHF (Homo sapiens, UniProt Q9NZC4 1-300).
T5 sequence: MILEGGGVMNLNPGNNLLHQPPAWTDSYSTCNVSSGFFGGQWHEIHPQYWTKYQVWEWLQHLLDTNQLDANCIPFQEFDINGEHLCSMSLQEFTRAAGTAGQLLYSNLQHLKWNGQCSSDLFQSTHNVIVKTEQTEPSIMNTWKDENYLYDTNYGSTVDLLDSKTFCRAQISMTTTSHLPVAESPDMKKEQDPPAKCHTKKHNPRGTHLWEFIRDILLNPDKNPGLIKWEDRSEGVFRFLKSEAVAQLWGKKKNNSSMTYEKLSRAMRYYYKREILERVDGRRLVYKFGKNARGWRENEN
The conditions noted are these: protein: recombinant; tags: N-terminal GST; dsDNA, one strand shown. Put shortly:
as §1

The target in another experiment is SPI1 (Homo sapiens, UniProt P17947 1-270). The conditions noted are these: protein: recombinant; tags: N-terminal GST; dsDNA, one strand shown. Put shortly:
as §1

A further experiment has as its target SPIB (Homo sapiens, UniProt Q01892 1-262). The conditions noted are these: protein: recombinant; tags: N-terminal GST; dsDNA, one strand shown. In outline: as §1
A further experiment concerns the target T6, ELK3 (Homo sapiens, UniProt P41970 1-407).
T6 sequence: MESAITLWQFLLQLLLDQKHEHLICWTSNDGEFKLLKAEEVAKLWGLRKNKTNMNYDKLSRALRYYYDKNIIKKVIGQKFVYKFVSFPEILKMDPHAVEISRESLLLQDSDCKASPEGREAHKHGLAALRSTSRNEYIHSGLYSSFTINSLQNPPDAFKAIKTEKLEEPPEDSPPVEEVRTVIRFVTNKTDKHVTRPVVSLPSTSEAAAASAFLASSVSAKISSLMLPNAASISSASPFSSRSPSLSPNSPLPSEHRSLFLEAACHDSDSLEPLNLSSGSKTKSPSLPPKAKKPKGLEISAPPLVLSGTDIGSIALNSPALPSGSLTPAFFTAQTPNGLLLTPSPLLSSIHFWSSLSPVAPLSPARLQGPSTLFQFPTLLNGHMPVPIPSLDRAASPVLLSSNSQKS
Particulars: protein: recombinant; tags: N-terminal GST; dsDNA, one strand shown. In outline:
as §1

The target in another experiment is T7, FEV (Homo sapiens, UniProt Q99581 1-238).
T7 sequence: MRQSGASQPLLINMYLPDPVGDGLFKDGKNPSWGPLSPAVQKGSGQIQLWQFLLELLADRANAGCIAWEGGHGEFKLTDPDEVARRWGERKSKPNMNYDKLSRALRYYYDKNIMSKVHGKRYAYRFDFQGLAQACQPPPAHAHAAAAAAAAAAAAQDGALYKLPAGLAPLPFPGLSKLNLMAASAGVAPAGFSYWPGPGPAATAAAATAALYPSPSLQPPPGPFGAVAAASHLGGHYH
The conditions noted are these: protein: recombinant; tags: N-terminal GST; dsDNA, one strand shown. In outline:
as §1

The target in another experiment is ETV5 (Homo sapiens, UniProt P41161 1-510). Particulars: protein: recombinant; tags: N-terminal GST; dsDNA, one strand shown. Put shortly: as §1
The next experiment addresses HSF1 (Homo sapiens, UniProt Q00613 1-529). Particulars: protein: recombinant; tags: N-terminal GST; chain copies: 3; dsDNA, one strand shown. In outline: as §1
For another experiment, the target named is T8, SPIC (Homo sapiens, UniProt Q8N5J4 1-248).
T8 sequence: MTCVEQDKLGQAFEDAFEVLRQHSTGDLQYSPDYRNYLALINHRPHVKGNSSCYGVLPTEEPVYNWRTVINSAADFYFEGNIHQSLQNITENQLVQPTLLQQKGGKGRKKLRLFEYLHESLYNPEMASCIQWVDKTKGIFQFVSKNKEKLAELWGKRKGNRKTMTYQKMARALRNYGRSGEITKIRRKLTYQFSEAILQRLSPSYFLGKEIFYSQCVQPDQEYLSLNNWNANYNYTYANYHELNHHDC
The conditions noted are these: protein: recombinant; tags: N-terminal GST; dsDNA, one strand shown. Put shortly:
as §1

In the next experiment the target is ELF4 (Homo sapiens, UniProt Q99607 1-663). The conditions noted are these: protein: recombinant; tags: N-terminal GST; dsDNA, one strand shown. In outline:
as §1

For the next experiment, the target named is T9, ELK4 (Homo sapiens, UniProt P28324-2 1-405).
T9 sequence: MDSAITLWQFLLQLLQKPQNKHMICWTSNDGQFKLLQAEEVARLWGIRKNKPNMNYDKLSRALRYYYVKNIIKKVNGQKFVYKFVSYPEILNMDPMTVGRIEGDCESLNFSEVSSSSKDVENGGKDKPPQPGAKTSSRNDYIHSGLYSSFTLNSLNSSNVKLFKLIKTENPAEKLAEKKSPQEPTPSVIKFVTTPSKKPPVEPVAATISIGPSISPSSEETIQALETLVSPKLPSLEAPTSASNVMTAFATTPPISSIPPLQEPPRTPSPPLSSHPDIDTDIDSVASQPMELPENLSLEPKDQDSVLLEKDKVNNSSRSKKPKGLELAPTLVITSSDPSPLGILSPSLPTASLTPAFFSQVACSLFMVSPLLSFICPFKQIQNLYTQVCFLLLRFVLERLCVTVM
The conditions noted are these: protein: recombinant; tags: N-terminal GST; dsDNA, one strand shown. In outline:
as §1

Another experiment concerns the target T10, ETV2 (Homo sapiens, UniProt O00321 1-342).
T10 sequence: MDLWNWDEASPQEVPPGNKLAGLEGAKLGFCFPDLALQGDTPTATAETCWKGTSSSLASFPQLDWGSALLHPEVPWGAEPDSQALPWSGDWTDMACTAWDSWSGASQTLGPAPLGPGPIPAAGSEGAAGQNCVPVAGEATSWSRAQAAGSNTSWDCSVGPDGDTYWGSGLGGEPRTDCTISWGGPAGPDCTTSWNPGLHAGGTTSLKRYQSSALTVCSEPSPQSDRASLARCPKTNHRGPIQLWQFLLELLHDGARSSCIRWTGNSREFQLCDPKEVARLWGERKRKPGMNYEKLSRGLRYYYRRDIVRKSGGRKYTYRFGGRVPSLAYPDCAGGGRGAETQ
Particulars: protein: recombinant; tags: N-terminal GST; dsDNA, one strand shown. Put shortly: as §1

Another experiment addresses T11, ELF3 (Homo sapiens, UniProt P78545 1-371).
T11 sequence: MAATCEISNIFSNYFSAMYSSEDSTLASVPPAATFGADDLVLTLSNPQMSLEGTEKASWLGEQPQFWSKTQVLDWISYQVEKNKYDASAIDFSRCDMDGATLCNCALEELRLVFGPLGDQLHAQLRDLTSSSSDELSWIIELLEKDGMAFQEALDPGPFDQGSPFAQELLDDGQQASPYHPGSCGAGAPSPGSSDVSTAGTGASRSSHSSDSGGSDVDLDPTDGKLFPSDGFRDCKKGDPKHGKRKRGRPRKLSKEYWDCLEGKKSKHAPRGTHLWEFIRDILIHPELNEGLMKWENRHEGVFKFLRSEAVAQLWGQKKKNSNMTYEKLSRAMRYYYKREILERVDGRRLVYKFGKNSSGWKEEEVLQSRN
The conditions noted are these: protein: recombinant; tags: N-terminal GST; dsDNA, one strand shown. Put shortly:
as §1

The target of another experiment is ETV1 (Homo sapiens, UniProt P50549 1-477). The conditions noted are these: protein: recombinant; tags: N-terminal GST; dsDNA, one strand shown. In outline:
as §1

ELF4, sequence (Q99607 whole entry): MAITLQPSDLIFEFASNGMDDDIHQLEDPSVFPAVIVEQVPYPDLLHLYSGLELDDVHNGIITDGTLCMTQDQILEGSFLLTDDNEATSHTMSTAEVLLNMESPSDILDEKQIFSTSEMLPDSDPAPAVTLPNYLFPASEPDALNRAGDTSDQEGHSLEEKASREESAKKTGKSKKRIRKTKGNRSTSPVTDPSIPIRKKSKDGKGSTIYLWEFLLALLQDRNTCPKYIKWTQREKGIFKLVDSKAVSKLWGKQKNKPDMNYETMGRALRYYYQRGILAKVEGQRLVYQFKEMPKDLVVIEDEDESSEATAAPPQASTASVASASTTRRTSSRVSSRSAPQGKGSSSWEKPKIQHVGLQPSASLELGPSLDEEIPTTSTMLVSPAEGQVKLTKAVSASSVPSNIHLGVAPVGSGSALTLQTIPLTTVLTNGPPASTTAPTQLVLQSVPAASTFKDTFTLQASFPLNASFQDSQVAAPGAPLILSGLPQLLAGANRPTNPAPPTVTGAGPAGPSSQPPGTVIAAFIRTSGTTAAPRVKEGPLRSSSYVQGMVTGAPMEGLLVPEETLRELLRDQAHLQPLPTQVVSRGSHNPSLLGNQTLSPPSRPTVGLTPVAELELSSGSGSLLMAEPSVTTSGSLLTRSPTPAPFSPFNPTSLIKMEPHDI
ETV5, sequence (P41161 whole entry): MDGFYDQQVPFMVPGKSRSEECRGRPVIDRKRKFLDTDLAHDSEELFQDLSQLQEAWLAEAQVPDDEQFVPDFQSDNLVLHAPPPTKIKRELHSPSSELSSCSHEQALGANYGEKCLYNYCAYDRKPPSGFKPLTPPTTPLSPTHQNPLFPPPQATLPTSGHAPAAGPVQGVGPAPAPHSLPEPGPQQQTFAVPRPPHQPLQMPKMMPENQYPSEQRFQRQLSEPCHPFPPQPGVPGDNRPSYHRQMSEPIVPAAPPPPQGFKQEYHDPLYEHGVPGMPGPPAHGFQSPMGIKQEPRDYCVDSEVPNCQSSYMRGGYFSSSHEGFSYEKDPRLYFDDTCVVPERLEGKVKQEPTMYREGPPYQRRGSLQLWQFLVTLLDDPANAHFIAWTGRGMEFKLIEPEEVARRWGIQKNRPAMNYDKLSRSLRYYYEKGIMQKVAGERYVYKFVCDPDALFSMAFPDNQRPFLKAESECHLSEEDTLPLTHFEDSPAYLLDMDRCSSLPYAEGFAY
HSF1, sequence (Q00613 whole entry): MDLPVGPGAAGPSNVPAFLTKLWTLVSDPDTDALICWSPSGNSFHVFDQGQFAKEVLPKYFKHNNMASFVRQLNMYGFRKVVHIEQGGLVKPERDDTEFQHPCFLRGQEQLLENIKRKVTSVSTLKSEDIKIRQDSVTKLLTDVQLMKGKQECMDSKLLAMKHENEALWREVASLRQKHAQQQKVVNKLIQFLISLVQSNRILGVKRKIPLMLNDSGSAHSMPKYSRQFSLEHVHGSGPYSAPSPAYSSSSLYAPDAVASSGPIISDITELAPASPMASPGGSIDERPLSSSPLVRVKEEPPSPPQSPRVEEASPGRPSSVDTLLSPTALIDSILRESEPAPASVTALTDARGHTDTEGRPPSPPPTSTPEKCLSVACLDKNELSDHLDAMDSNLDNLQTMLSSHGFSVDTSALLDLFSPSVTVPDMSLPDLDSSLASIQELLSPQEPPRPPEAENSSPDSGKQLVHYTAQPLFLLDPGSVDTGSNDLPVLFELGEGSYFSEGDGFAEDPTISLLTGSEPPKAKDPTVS
SPIB, sequence (Q01892 whole entry): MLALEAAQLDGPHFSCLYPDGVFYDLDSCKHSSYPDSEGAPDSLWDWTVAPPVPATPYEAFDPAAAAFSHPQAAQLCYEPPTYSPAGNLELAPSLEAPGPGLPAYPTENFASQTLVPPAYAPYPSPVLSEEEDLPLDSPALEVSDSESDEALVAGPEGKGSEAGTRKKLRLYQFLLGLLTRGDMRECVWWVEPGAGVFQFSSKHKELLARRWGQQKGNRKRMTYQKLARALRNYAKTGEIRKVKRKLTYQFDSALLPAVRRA
ETV1, sequence (P50549 whole entry): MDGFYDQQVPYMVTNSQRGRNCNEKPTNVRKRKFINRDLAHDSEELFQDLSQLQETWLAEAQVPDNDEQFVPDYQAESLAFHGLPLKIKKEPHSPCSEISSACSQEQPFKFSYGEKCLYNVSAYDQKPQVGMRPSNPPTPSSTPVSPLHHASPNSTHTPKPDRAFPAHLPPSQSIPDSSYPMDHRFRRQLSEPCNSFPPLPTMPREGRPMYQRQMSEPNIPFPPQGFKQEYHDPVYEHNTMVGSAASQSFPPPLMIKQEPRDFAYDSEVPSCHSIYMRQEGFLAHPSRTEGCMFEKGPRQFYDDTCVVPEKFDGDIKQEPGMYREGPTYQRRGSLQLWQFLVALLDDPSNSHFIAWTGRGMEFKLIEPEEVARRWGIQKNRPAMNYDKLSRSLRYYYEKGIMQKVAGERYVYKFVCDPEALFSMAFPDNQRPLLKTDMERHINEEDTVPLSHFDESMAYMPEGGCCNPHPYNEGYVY
ELF1, sequence (P32519 whole entry): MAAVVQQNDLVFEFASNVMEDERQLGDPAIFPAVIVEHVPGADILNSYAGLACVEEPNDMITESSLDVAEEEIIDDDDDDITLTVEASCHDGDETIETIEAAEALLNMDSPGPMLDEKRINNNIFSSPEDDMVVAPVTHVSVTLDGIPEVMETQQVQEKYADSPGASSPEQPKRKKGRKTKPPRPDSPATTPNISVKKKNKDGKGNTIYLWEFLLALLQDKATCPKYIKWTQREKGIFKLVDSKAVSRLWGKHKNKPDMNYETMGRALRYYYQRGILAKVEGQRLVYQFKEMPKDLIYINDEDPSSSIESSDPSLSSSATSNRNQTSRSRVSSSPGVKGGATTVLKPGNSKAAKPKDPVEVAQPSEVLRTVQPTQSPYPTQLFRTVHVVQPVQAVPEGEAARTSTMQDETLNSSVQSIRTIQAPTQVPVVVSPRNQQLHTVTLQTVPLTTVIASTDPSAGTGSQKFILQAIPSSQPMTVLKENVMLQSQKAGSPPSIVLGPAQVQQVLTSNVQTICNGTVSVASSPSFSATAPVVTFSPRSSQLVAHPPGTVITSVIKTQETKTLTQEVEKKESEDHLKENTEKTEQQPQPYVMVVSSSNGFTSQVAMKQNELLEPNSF

Turning to TGTCTC, the binding signal with FLI1 was 1.31 fold enrichment (6-mer frequency, TF over GST control); in the experiment with ELK1, 1.31 fold enrichment (6-mer frequency, TF over GST control); with GABPA, 1.31 fold enrichment (6-mer frequency, TF over GST control); in the experiment with ERG, 1.23 fold enrichment (6-mer frequency, TF over GST control); in the experiment with ELF1 it was 1.2 fold enrichment (6-mer frequency, TF over GST control); with EHF, 1.22 fold enrichment (6-mer frequency, TF over GST control). Further, the binding signal with SPI1 was 1.29 fold enrichment (6-mer frequency, TF over GST control); with SPIB, 1.28 fold enrichment (6-mer frequency, TF over GST control); with ELK3 it was 1.15 fold enrichment (6-mer frequency, TF over GST control); with FEV, 1.22 fold enrichment (6-mer frequency, TF over GST control); with ETV5, 1.33 fold enrichment (6-mer frequency, TF over GST control); with HSF1, 1.01 fold enrichment (6-mer frequency, TF over GST control). Also, the binding signal in the experiment with SPIC was 1.11 fold enrichment (6-mer frequency, TF over GST control); in the experiment with ELF4, 1.36 fold enrichment (6-mer frequency, TF over GST control); in the experiment with ELK4, 1.11 fold enrichment (6-mer frequency, TF over GST control); in the experiment with ETV2 it was 1.26 fold enrichment (6-mer frequency, TF over GST control); in the experiment with ELF3, 1.18 fold enrichment (6-mer frequency, TF over GST control); in the experiment with ETV1, 1.22 fold enrichment (6-mer frequency, TF over GST control).

Source of the values: article PMC7862700, “An all-to-all approach to the identification of sequence-specific readers for epigenetic DNA modifications on cytosine”.
